Bioassay records from PubChem.
JMJD2A Tudor inh: blocks the human JMJD2A Tudor domain; actives 4.4% (n = 390,000); AID 504339; O75164; Potency, µM (top dose mostly 114 µM), for inactives: at the top dose activity change, negative = inhibition, usual class: inhibitors; AlphaScreen JMJD2A-Tudor / H3K4me3 peptide binding; further: on the % scale 0 is the no-effect control and ±100 the full control effect; nearly all actives have a fitted effect of over 50% in size
BAZ2B inh: inhibitors of human BAZ2B bromodomain. Q9UIF8. AlphaScreen BAZ2B-H3K14Ac peptide displacement. Potency, µM (doses to about 114 µM), for the others: at the top dose activity change, negative = inhibition, most hits filed as inhibitors. actives 4.4% (n = 360,000). AID 504333; further: on the % scale 0 is the no-effect control and ±100 the full control effect; nearly all actives have a fitted effect of over 60% in size
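Protein-peptide AlphaScreen: BAZ2B 50 nM, b-H3K14Ac 50 nM, 1x PBS pH 7.4 + 0.01% Tween-20. Preincubation 30 min RT; cpd 30 min RT (top 110 uM); beads 20 min RT, light-protected.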
HP1b binding inh: inhibitors of HP1-beta chromodomain binding to methylated histone tails. P83916. AlphaScreen HP1-beta / biotin-H3K9me3 peptide binding. Potency, µM (series often up to 114 µM), for inactives: top-dose activity change, negative = inhibition, usual class: inhibitors. actives 0.56% (n = 390,000). AID 540317; further: nearly all actives have a fitted effect of over 70% in size
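AlphaScreen: HP1-beta (50 nM) preformed 30 min with biotin-H3(1-18)K9me3 peptide (50 nM) in PBS pH 7.4, 0.01% Tween-20. Compound added for 30 min at RT, then streptavidin donor/nickel chelate acceptor beads (10 ug/mL) for 30 min.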
Sfp PPTase inh: Sfp phosphopantetheinyl transferase inhibition; Biochemical Sfp PPTase activity, qHTS; Q9F4F7; Potency, µM, inactives show largest response in the series, negative = inhibition, usual class: inhibitors; actives 3.5% (n = 310,000);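 further: the enzyme is Sfp with the accession as filed and its product quenches rhodamine fluorescence; 0% = enzyme reaction without inhibitor and -100% = no enzyme wells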
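Fluorescence-quenching assay: 15 nM Sfp-PPTase preincubated 15 min at room temperature with compound, then 5 uM rhodamine-CoA and 12.5 uM BHQ-2-labelled YbbR peptide added. Fluorescence (ex 525/em 598 nm) read at start and after 30 min; difference gives rate.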
G9a block: blocks human histone lysine methyltransferase G9a | Q96KQ7 | G9a H3K9 monomethylation, AlphaScreen, 2 h | Potency, µM (doses to about 102 µM), for inactives: at the top dose activity, negative = inhibition, actives largely listed as inhibitors | actives 8.8% (n = 350,000) | AID 504332; further: on the % scale 0 is the no-effect control and ±100 the full control effect; nearly all actives have a fitted effect of over 75% in size
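Using a bead-based AlphaScreen, monomethylated H3K9 product from 2 h room-temperature reactions (G9a 20 nM, peptide 500 nM, SAM 20 uM) was detected with 0.5 ug/mL rabbit anti-H3K9me1 antibody.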
Active calls of the source: *; ? = inconclusive; . = not tested or not shown; [ ] = another dose, or the depositor's remark. The list is not random: actives were taken first. Their share in the collection is about 12%. The call rests on the fitted dose curve; in most records, active means well fitted curve in the direction sought with a large enough effect; inconclusive means small, poorly fitted or top-dose-only effect, or another doubt; inactive means no such curve, though single readings can be large; an effect the other way counts as inactive or inconclusive. Potency means the concentration at half of the fitted maximal effect.

SMILES | JMJD2A Tudor inh | BAZ2B inh | HP1b binding inh | Sfp PPTase inh | G9a block
CN(C)c1nc(N)c2ncc(=S)[nH]c2n1 | 3.16µM* | -32.5% | 20.3% | 50.1µM* | 1.78µM*
COc1cc(/C=N\Nc2nc3ccccc3o2)cc(OC)c1OC | -11.3% | 4.4% | 31.9% | -1.9% | 7.2%[59 µM]
COc1ccc(N2CCN(Cc3nc4c(c(=O)n(C)c(=O)n4C)n3CCc3ccccc3)CC2)cc1 | -18.8% | -3.1% | 3.2% | -5.0% | 7.94µM*
Fc1cccc(NCc2ccoc2)c1 | -35.3% | -6.8% | 38.9% | 13.0% | 39.8µM*
CN1/C(=C\C(=O)Nc2ccc(Cl)cc2)C(C)(C)c2ccccc21 | -32.9% | -31.5% | 18.7% | 9.1% | ?
COc1ccc(-c2csc(N=C(N)N)n2)cc1 | -30.3% | ? | 11.2% | -2.4% | ?
NC[C@@H]1O[C@H](c2ccccc2)Cc2c1ccc(O)c2O | . | . | . | 79.4µM* | 7.0%[59 µM]
COc1ccc(C(=S)N2CCCCC2)cc1Br | ? | -25.2% | -17.1% | 19.8% | -33.3%
CN1CCN(NS(=O)(=O)c2cccs2)CC1 | -6.1% | 6.1% | 35.7% | 1.0% | 1.41µM*
CC(=O)N1CC[n+]2c(-c3ccc(Cl)cc3)csc21 | 39.8µM* | -33.0% | 16.0% | ? | 14.1µM*
O=C1NC(=O)/C(=C/c2ccccc2Oc2ccc(Cl)cc2)S1 | -2.7% | 1.8% | 25.1% | 16.8% | -47.7%[59 µM]
CS(=O)(=O)NN1C(=O)c2ccccc2NC1c1ccccc1 (stereo unspecified) | -16.5%[11.4 µM] | 11.3% | -0.4% | 13.7% | -27.7%
Cc1ccc(C(=O)N2CCCC(N3CCN(c4ccccc4C)CC3)C2)c(=O)[nH]1 (stereo unspecified) | 50.1µM* | -5.5%[57.1 µM] | ? | 2.5% | 10.4%
Cc1cc(NC(=O)CCN2CCN(C)CC2)ccc1Br | 89.1µM* | -1.4% | 32.7% | 3.2% | 13.4%[0.501 µM]
CC1=NN(c2ccccc2)C(=O)/C1=C\c1c(C)[nH]n(-c2ccccc2)c1=O | ? | -35.3% | -9.8% | 4.7% | ?
Cc1c(Cl)cccc1Nc1nn2c(=O)c3ccc(C(=O)NCCC4=CCCCC4)cc3nc2s1 | -15.5% | -7.9% | 11.5% | . | -12.0%[59 µM]
O=c1[nH]n(-c2ccccn2)c(=O)c2ccccc12 | 79.4µM* | . | -20.6% | -6.3% | ?
CCn1c(COc2c(C)cccc2C)nnc1SCC(=O)N1CCN(c2ccccc2)CC1 | -22.9% | -28.9% | 15.7% | 7.1% | -6.5%[59 µM]
CCOC(=O)c1cc(NC(=O)c2ccc(C)cc2)c(=O)n2c1oc1ccc(Cl)cc12 | 5.8% | 3.2% | 82.4% | . | 11.6%[59 µM]
CC/C=C\C/C=C\C/C=C\C/C=C\C/C=C\CCCC(=O)O | . | . | . | -0.8% | 12.6%[59 µM]
Nc1ccc(N2CCN(c3ccc(Cl)c(Cl)c3)CC2)cc1 | 44.7µM* | 14.1µM* | 17.8µM* | -15.7% | ?
Cc1ccc(C)c(NC(=O)CN(C)C(=O)Cc2coc3cc(C)c(C)cc23)c1 | -12.1% | 9.0% | -14.6% | . | -38.7%
O=C(Nc1cc(F)ccc1F)c1cnn2c(C(F)F)cc(-c3ccccc3)nc12 | -15.1% | -0.7% | 45.9% | . | 3.5%[59 µM]
Cc1cccc(NC(=O)CSc2nc(=O)n3ccccc3n2)c1C | -11.3% | 9.1% | 4.5% | . | 9.4%
CCOC(=O)CSC1=C(C#N)C(=O)NC2(CCCCC2)S1 | 44.7µM* | 12.6µM* | 70.8µM* | 50.1µM* | 31.6µM*
SMILES | JMJD2A Tudor inh | BAZ2B inh | HP1b binding inh | Sfp PPTase inh | G9a block
Cc1ccc(N2C(=O)C3C(c4ccccc4)N4CCCN4C3(C)C2=O)cc1 (stereo unspecified) | -5.2% | -8.1% | 43.4% | -4.0% | 7.94µM*
O=C(NCc1ccccn1)Nc1cccc(F)c1 | -9.6% | -1.3% | 27.0% | 1.6% | 67.2%
NC(=O)CC(NC(=O)c1cccc(Br)c1)c1ccc(N2CCN(c3ccc(F)cc3)CC2)c([N+](=O)[O-])c1 (stereo unspecified) | ? | ? | -9.6% | 10.7% | 44.7µM*
COC(=O)N/N=C\c1ccc(OC(=O)c2ccco2)cc1 | -0.7% | -8.9% | 38.1% | 1.6% | 10.7%[59 µM]
CCc1nc2sc3c(O)cc(=O)[nH]c3c2cc1C | -9.1% | -0.3% | 40.6% | ? | 44.7µM*
CN(Cc1ccccc1)S(=O)(=O)c1ccccc1Br | 47.3% | . | 93.2% | . | .
O=C(Nc1ccc2c(c1)nc1n2CCSC1)c1ccccc1 | 0.0% | 2.6% | 15.0% | 3.9% | ?
COC(=O)c1ccc2nc(NC(=O)C3CC3)sc2c1 | -9.2% | -20.1% | 12.8%[57 µM] | -12.2% | 5.6%
CC(C)c1nnc(NC(=O)C2CCCCC2)s1 | -4.9% | -1.5% | 24.7% | 12.5% | 0.7%[59 µM]
COc1ccc(OC)c(Nc2nc(N(C)c3ccccc3)nc(N)c2[N+](=O)[O-])c1 | ? | ? | -16.7% | -6.3% | 35.5µM*
O=C(CSCc1ccccc1)Nc1cccc(F)c1 | 44.7µM* | 3.5% | 22.4% | 11.4% | 8.8%[59 µM]
COCCCNCCCOc1ccc(Cl)cc1C(C)(C)C | 28.2µM* | 0.6% | -27.0% | ? | ?
COc1cc2c(cc1OC)-c1cc(Nc3cccc(F)c3)nc(=O)n1CC2 | -2.1% | 18.9% | -5.1% | 18.8% | 58.5%
O=C(Nc1cc(S(=O)(=O)N2CCOCC2)ccc1Oc1ccc(F)cc1)C1=COCCO1 | -18.4% | -0.6% | 10.2% | . | 50.1µM*
CCC1NC(=O)C(NC(=O)c2ncccc2O)C(C)OC(=O)C(c2ccccc2)NC(=O)C2CC(=O)CCN2C(=O)C(Cc2ccccc2)N(C)C(=O)C2CCCN2C1=O (stereo unspecified) | . | . | . | 0.3% | -31.5%[2.33 µM]
CC(=O)Nc1cccc(C(=O)OCC(=O)c2ccc(S(=O)(=O)N3CCCCC3)cc2)c1 | -15.7% | -3.6% | 61.7% | . | -32.4%
COc1ccc(N2CCCn3c2nc2c3c(=O)n(CCCc3ccccc3)c(=O)n2C)cc1 | . | ? | . | 2.8% | 10µM*
CCN(C(=O)CN1C(=O)c2ccccc2Sc2ccc(C(=O)OC)cc21)c1cccc(C)c1 | -27.8% | -20.8% | 16.4%[57 µM] | . | -7.4%[59 µM]
O=C(COC(=O)/C=C/c1ccco1)NCc1ccco1 | 79.4µM* | 44.7µM* | -10.3% | 50.1µM* | 31.6µM*
COc1ccc(/C=C/C(=O)N2CCN(c3ccccc3)CC2)cc1S(=O)(=O)N1CCOCC1 | -12.1% | -26.1% | 11.3% | 10.7% | 4.3%
CCOc1cccc2sc(NC(=O)c3ccc(S(=O)(=O)N4CCCCC4)cc3)nc12 | -23.7% | 1.9% | 17.4%[57 µM] | . | -1.2%[59 µM]
CCOc1ccc(-c2cn3c(n2)sc2cc(C(=O)NCCCc4ccccc4)ccc23)cc1 | 4.3% | -15.8% | 39.2% | . | 22.4µM*
CC(=O)NC1=C(NC2CCS(=O)(=O)C2)C(=O)c2ccccc2C1=O (stereo unspecified) | 20µM* | -18.7% | 44.7µM* | 31.6µM* | 1.78µM*
COc1ccc(OC)c(S(=O)(=O)N/N=C\c2c[nH]c3ccccc23)c1 | -25.0% | -26.1% | 21.2% | 12.4% | ?
